Sampled rows, rich in hits. Any-hit rate of the full collection: about 8%.
HT1080 IDH1KD tx: toxicity to HT-1080 IDH1 knockdown cells (counter line). HT-1080 IDH1 knockdown viability, ATP luminescence, 48 h. Potency, µM (doses to about 46.1 µM), for the others: at the highest dose activity, negative = toxicity, hits mostly cytotoxic. AID 686971. 360,000 compounds, 2% hits;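 note: 0% = DMSO wells and -100% = cell-free medium wells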
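Cytotoxicity counter-line: IDH1KD HT-1080, 48 h, CellTiter-Glo. Curves classed by r2, magnitude and activity.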
SW480 rereplic: DNA re-replication induction in SW480 cells; SW480 DNA re-replication, Hoechst DNA content imaging, 48 h; Potency, µM (doses to about 46.1 µM), inactives show top-dose re-replication activation, actives largely listed as activators; 340,000 compounds, 1.8% hits; note: % of control where 0% means no effect; nearly all actives have a fitted effect of over 55% in size
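Image-based read-out: total Hoechst fluorescence of nuclei (405 nm excitation, 500-530 nm emission), with hits raising the fraction of high-intensity nuclei. SW480 colon cells incubated 48 hr with compounds at 37 C.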
KB-3-1 cytotox: kills parental KB-3-1 adenocarcinoma cells; KB-3-1 viability, CellTiter-Glo ATP luminescence, 72 h; Potency, µM (titrated, usually from 46.1 µM), actives largely listed as cytotoxic; 400,000 compounds, 1.4% hits; AID 1347075; note: % is set by controls: 0 for no effect and ±100 for the full control effect; nearly all actives have a fitted effect of over 60% in size
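Here the drug-naive KB-3-1 line serves as comparator for MDR sub-line selectivity; cells received compound titrations, 72 h at 37 °C, then CellTiter-Glo readout.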
MCF10A rerep: DNA re-replication induction in MCF 10a cells. 350,000 compounds, 2.9% hits. AID 624296. Potency, µM (titrated, usually from 46.1 µM), inactives show at the highest dose activity, positive = re-replication, usual class: activators. MCF 10A DNA re-replication, Hoechst nuclear intensity, 48 h; note: % of control where 0% means no effect; nearly all actives have a fitted effect of over 50% in size
KB-V1 MDR tox: KB-V1 MDR subline cytotoxicity; KB-V1 MDR cells viability, CellTiter-Glo, 72 h; AID 1347076; 400,000 compounds, 3.4% hits; Potency, µM (series often up to 46.1 µM), most hits filed as cytotoxic; note: % is set by controls: 0 for no effect and ±100 for the full control effect; nearly all actives have a fitted effect of over 60% in size
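Readout: CellTiter-Glo luminescence, 10 min after addition. Cells: KB-V1 MDR subline, 72 h at 37 degrees C with compound. Analysis: corrected, normalized data fitted to concentration-effect curves.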
HT1080-NT tox: kills 2HG-producing HT-1080-NT fibrosarcoma cells; HT-1080-NT fibrosarcoma viability, CellTiter-Glo ATP luminescence, 48 h; AID 686970; 360,000 compounds, 1.6% hits; Potency, µM (titrated, usually from 46.1 µM), for inactives: at the highest dose activity, negative = less viability, actives largely listed as cytotoxic;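 note: NT is the 2HG producing partner of a matched IDH1 knockdown line; 0% = DMSO-treated cells and -100% = media-only wells without cells; nearly all actives have a fitted effect of over 55% in size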
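Fibrosarcoma NT cells, 750 per well in 5% FBS RPMI, were exposed to compound for 48 hours. Viability: CellTiter-Glo luminescence.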
* = called active by the depositor; i = inactive; ? = inconclusive; nt = no result shown; [ ] = remark or other dose. Calls come from the whole dose curve; as a rule, active = well fitted curve in the direction sought with a large enough effect; inconclusive = small, poorly fitted or top-dose-only effect, or another doubt; inactive = no such curve, though single readings can be large; an effect the other way counts as inactive or inconclusive. Potency is the fitted concentration of half-maximal effect.

SMILES	HT1080 IDH1KD tx	SW480 rereplic	KB-3-1 cytotox	MCF10A rerep	KB-V1 MDR tox	HT1080-NT tox
CCOc1cc2c(c3c1C(c1ccccc1)N(S(=O)(=O)c1ccc(C)cc1)C3)C(=O)C=CC2=O (stereo not given)	12µM*	nt	?	nt	?	6.5µM*
CC(NCC(=O)Nc1ccccc1C(=O)NC1CC1)c1cccc(C(F)(F)F)c1 (stereo not given)	-1%	-4%	i	5%	i	-6%
CC(=O)Nc1ccc(/C=C/c2sc3ccccc3[n+]2CCCCI)cc1	nt	nt	i	nt	i	nt
COc1ccc(NC(=O)CCCn2c(=O)c3sccc3n(Cc3ccc(C)cc3C)c2=O)cc1	3%	2%	i	25%	8.2µM*	3%
CCc1ccc(CCC(=O)N2CCN(S(=O)(=O)c3ccc(Br)cc3)CC2)cc1	-22%	nt	i	nt	?	-16%
CN(C(=O)CSc1nc2ccc(NC(=O)c3ccco3)cc2s1)c1ccccc1	nt	nt	i	nt	i	nt
Cc1ccc(C2CC(C(F)(F)F)n3nc(C(=O)NCc4c(C)nn(C)c4C)c(Cl)c3N2)cc1 (stereo not given)	?	-1%	21µM*	2%	5.8µM*	?
CC(C)N(C(=O)Nc1ccc2nsnc2c1)C(C)C	?	?	?	16µM*	?	18µM*
OC(c1ccccc1)c1nc2ccccc2n1Cc1c(F)cccc1Cl (stereo not given)	nt	nt	i	nt	i	nt
COC(=O)c1sccc1S(=O)(=O)N(CC(=O)NCc1ccc(C)cc1)c1ccc(C)c(C)c1	nt	nt	i	nt	i	nt
O=C(NCc1nnc(SCC(=O)N2CCCCCC2)o1)c1ccccc1F	12%	0%	i	-3%	i	2%
CCCc1c(C)c2cc(C)ccc2[nH]c1=O	0%	-4%	?	-3%	4.1µM*	3%
Cc1cc(Oc2ccc3ccccc3c2)nc(SCC(=O)c2ccccc2)n1	-18%	?	18µM*	?	16µM*	3%
CN1CCN(c2ccc(NC(=O)c3cccc(OCc4ccccc4)c3)cc2)CC1	18µM*	?	i	0%	i	21µM*
CN1CCN(CC(O)COc2ccc(C34CC5CC(CC(C5)C3)C4)cc2)CC1 (stereo not given)	15µM*	?	?	15µM*	?	18µM*
CCCC(=O)Nc1ccc(C(=O)NNC(=S)NC(=O)c2cccs2)cc1	?	-3%	i	?	?	?
O=C1/C(=C/c2ccncc2)CCc2ccccc21	?	21µM*	i	?	15µM*	-9%
CC(=O)c1ccc(N2CCN(C(=S)Nc3cccc(Cl)c3)CC2)cc1	14%	-23%	i	-3%	23µM*	4%
CCOC(=O)c1ccc(NC(=O)c2nc(S(=O)(=O)Cc3ccccc3)ncc2Cl)cc1	2.9µM*	-5%	21µM*	2.9µM*	?	5.8µM*
N#CC1=C(N)Oc2cc(N)ccc2C1C1CCCCC1 (stereo not given)	8.2µM*	18µM*	5.8µM*	8.2µM*	?	21µM*
Cc1ccc(C(=O)CSC2=C(C#N)C(c3ccco3)C3=C(CCCC3=O)N2)cc1 (stereo not given)	5.6µM*	5.8µM*	?	8.2µM*	8.2µM*	5µM*
CCOc1ccc(NC(=O)CN(c2ccc([N+](=O)[O-])cc2)S(=O)(=O)c2ccccc2)cc1	8.2µM*	-51%	i	3%	7.3µM*	?
CSCc1ccc(C(=O)NCCSc2ccc(Br)cc2)cc1	-12%	3%	i	?	i	-2%
Cc1nsc(Nc2ccccc2)c1C#N	-4%	-54%	i	14%	i	7%
COc1ccc(-n2c(-c3ccc(C)cc3)cc3c2CC(C)(C)CC3=O)c(OC)c1	nt	nt	i	nt	i	nt
CC(OC(=O)c1cccc(O)c1)C(=O)N(C)Cc1ccccc1 (stereo not given)	16%	16%	i	12%	?	1%
COc1cc2cc(/C=C/C(=O)c3ccco3)c(Cl)nc2cc1OC	-27%	21µM*	?	23µM*	?	?
